MARV entry inh: qHTS for inhibitors of binding or entry into cells for Marburg Virus | Marburg virus pseudotyped entry inhibition, cell reporter | Potency, µM (highest dose often 37.8 µM), for the others: top-dose activity change, negative = inhibition, actives largely listed as inhibitors | actives 1.8% (n = 300,000) | AID 540276, 2011; calls by dose curve; tested in HEK293 cells; also: potency is read from the fitted curve at half-maximal effect
Vaccinia Venus: qHTS for Stage-Specific Inhibitors of Vaccinia Orthopoxvirus: Venus Reporter Primary qHTS. Vaccinia virus Venus reporter expression, fluorescence. Potency, µM (top dose mostly 36.5 µM), inactives show at the highest dose activity change, negative = inhibition, hits mostly inhibitors. actives 0.46% (n = 330,000); calls by dose curve; tested in A549 cells; also: potency is read from the fitted curve at half-maximal effect; nearly all actives have a fitted effect of over 30% in size
HCMV inh: qHTS Assay for inhibitors of the human cytomegalovirus (HCMV); HFF cells, HCMV-luciferase reporter, 72 h; hits give low values; activity change, negative = inhibition, % at 57.5 µM; actives 4.5% (n = 410,000); in the data active = activity change below about -60%; inconclusive = no clear call, values can overlap the other calls; inactive = above about -39%
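After 16 h attachment at 37C, HFF cells received test compound and HCMV-luciferase (1 PFU/cell); reporter luminescence read 72 h later, data normalized against buffer-only and known inhibitor Salinomycin.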
VACV mCherry inh: qHTS for Stage-Specific Inhibitors of Vaccinia Orthopoxvirus: mCherry Reporter Primary qHTS; AID 720579, 2013; Potency, µM (top dose mostly 36.5 µM), for the others: at the highest dose activity change, negative = inhibition, actives largely listed as inhibitors; Vaccinia virus mCherry reporter infection, fluorescence; actives 0.63% (n = 310,000); calls by dose curve; tested in A549 cells; also: potency is read from the fitted curve at half-maximal effect; nearly all actives have a fitted effect of over 35% in size
Lassa entry inh: qHTS for Inhibitors of binding or entry into cells for Lassa Virus; Lassa virus pseudotype entry inhibition, cell reporter; Potency, µM (highest dose often 37.9 µM), without a hit: at the highest dose activity change, negative = inhibition, hits mostly inhibitors; actives 1.2% (n = 300,000); AID 540256, 2011; calls by dose curve; tested in HEK293 cells; also: potency is read from the fitted curve at half-maximal effect; nearly all actives have a fitted effect of over 50% in size
FMDV antiviral: High Throughput Screening for Foot and Mouth Disease Virus Antivirals. FMDV antiviral cell-based qHTS. Potency, µM (top dose mostly 57.9 µM), without a hit: at the top dose activity change, negative = inhibition, actives largely listed as inhibitors. actives 1.2% (n = 410,000); calls by dose curve; tested in HEK293T cells; also: read-out not given here; potency is read from the fitted curve at half-maximal effect; nearly all actives have a fitted effect of over 45% in size
The depositor's hits bear a star; i = inactive; ? = inconclusive; / = no result given; ! = not active in a repeat; [ ] = remark or other dose. A selection: hits, their analogues and other compounds. The true share with any hit is near 6.5%. % is scaled to controls: 0 for no effect and ±100 for the full control effect.

SMILES | MARV entry inh | Vaccinia Venus | HCMV inh | VACV mCherry inh | Lassa entry inh | FMDV antiviral
O=C(NCc1ccco1)c1ccc2c(c1)N(Cc1c(F)cccc1Cl)C(=O)c1ccccc1S2 | ? | -20% | -26 | -22% | ? | -2%
O=C(/C=C/c1ccccc1Cl)c1ccccc(=O)c1O | ? | ? | ? | 10µM* | ? | ?
CNc1c(Cl)cc(C=O)cc1Cl | / | -9% | / | 25% | / | /
Cc1ccc(-c2onc(C)c2C)cc1S(=O)(=O)Nc1cccc(Cl)c1C | / | -27% | ? | -28% | ? | 4%
CCc1ccc2nc(N(CCCN(C)C)C(=O)c3ccc(S(=O)(=O)N4CCc5ccccc5C4)cc3)sc2c1 | ? | -23% | -62* | -10% | -17% | -18%
COc1ccc(CN(Cc2ccccc2)C(=O)C2CC2)cc1COc1ccc(NC(C)=O)cc1 | / | -29% | / | -11% | / | /
COc1ccc(CNC(=O)c2cc3cc4ccc(C)cc4nc3o2)cc1 | ? | 3% | -11 | -5% | ? | 19%
Fc1ccc(-c2cnn3c(-c4cccs4)ccnc23)cc1 | ? | -1% | 303 | -6% | 10µM* | -53%
COc1ccc(Nc2nc(N3CCCC3)c3ccccc3n2)cc1 | 1.6µM* | 10µM* | -7 | 8.9µM* | ? | ?
Cn1nnnc1SCCCNCc1ccc(-c2ccc(Br)cc2)o1 | 4%[46.1 µM] | -15% | -11 | -16% | 2%[46.1 µM] | 44%
CC1CCN(CC(O)COCCC23CC4CC(CC(C4)C2)C3)CC1 (centres undefined) | 6.5µM* | -28% | -75* | ? | ? | /
CCC(=O)N1CCc2cc(S(=O)(=O)NCCC(=O)Nc3ccc(CC)cc3)ccc21 | 7%[46.1 µM] | -21% | -13 | -19% | -11%[46.1 µM] | -11%
Cc1ccc(C)c(Nc2nc3c(S(=O)(=O)c4ccc(Br)cc4)nnn3c3ccsc23)c1 | / | ? | -95* | ? | ? | -16%
Cc1ccc2c(c1)c1c(c(=O)n(-c3cccc(Cl)c3)c(=O)n1CC(=O)Nc1c(C)cccc1C)n2C | 4%[46.1 µM] | 2% | 6 | -3% | -17%[46.1 µM] | -5%
COc1cccc(CNC(=O)c2ccc(CNS(=O)(=O)c3ccc(C)cc3)cc2)c1 | / | 0% | 29 | -10% | -32%[46.1 µM] | 1%
CCCCCNC(=O)c1cccc(S(=O)(=O)N2CC3(C)CC2CC(C)(C)C3)c1 (centres undefined) | ? | ? | -2 | ? | 13µM* | 8%
CCOc1ccc(-n2nc(CO)c(C(=O)NCc3cccc(OC)c3)n2)cc1 | 13%[46.1 µM] | -9% | 70 | -2% | ? | 22%
Cc1noc2ncnc(Sc3ccc(Cl)cc3)c12 | ? | -3% | -79* | / | -20% | ?
Cc1cc(N2CCOCC2)ccc1/C=C\[N+](=O)[O-] | ? | 10µM* | -98* | ? | 21µM* | ?
C=CCOc1ccc(/C=C2\SC(N)=NC2=O)cc1OC | / | / | 116 | / | / | 0%
COc1ccc2ccccc2c1/C=N/NC(=O)c1ccc([N+](=O)[O-])cc1 | 8% | -5% | -31 | -14% | -21% | 21%
CCCN1C(=O)C[C@H](S(=O)(=O)c2ccccc2)[C@H]1c1ccccc1 | / | / | -14 | / | / | /
Cc1c(C(=O)NCC2(c3ccccc3)CCOCC2)cnn1-c1nccc(-c2ccco2)n1 | / | 0% | / | -4% | / | 42%
O=C1CC(c2ccccc2)Cc2nc(N3CCc4ccccc4C3)ncc21 (centres undefined) | 15% | / | -26 | / | 15µM* | -6%
O=S(=O)(c1ccc(F)cc1)c1nc(-c2ccccc2F)oc1N1CCCCC1 | -6% | / | -29 | / | -22% | -8%
SMILES | MARV entry inh | Vaccinia Venus | HCMV inh | VACV mCherry inh | Lassa entry inh | FMDV antiviral
CCCC[n+]1ccn(C2=C([O-])c3ccccc3C(=O)/C2=N\S(=O)(=O)c2ccc(Br)cc2)c1 | ? | 98% | -13 | ? | ? | -23%
COc1ccc(N2CCN(C(c3cccc(OC)c3OC)c3nnnn3C3CCCC3)CC2)cc1 (centres undefined) | ? | -28% | -22 | / | 2.8µM* | -18%
Cc1cc(C)c(NC(=O)Cn2c(=O)n(Cc3ccc(C(=O)NCc4ccco4)cc3)c(=O)c3sccc32)c(C)c1 | -27%[46.1 µM] | -4%[7.34 µM] | -76* | 0%[7.34 µM] | ? | -3%
Cn1c2ccccc2c2cnn(CC(=O)Nc3ccccc3C(F)(F)F)c(=O)c21 | 5%[46.1 µM] | -1% | 20 | -8% | ? | 8%
COc1cc(OC)c(OC)cc1CCC(C)NCCC(c1ccccc1)c1ccccc1 (centres undefined) | / | ? | -60* | ? | / | -14%
CCOc1ccc(CCNC(=O)c2cc3sc(CC)cc3n2C)cc1OCC | -3%[46.1 µM] | -10%[7.34 µM] | -13 | -11%[7.34 µM] | / | -26%
COc1cc(/C=C/C(=O)O)cc(OC)c1OC | 4% | -15% | -21 | -14% | / | -15%
COc1ccc(CCNC(=S)NC2CCN(Cc3ccccc3)CC2)cc1 | ? | -9% | -72* | ? | -6%[46.1 µM] | -22%
c1ccc(CNCCCNCCCCNCCCNCc2ccccc2)cc1 | ? | 13µM* | -97* | 13µM* | ? | -9%
CCCn1c(SCC(=O)Nc2cccc(S(=O)(=O)N(C)C)c2)nc2ccccc2c1=O | 11µM* | -10% | -17 | i | -16%[46.1 µM] | 11%
C/C(=N\NC(=S)Nc1ccc(F)cc1)c1ccc2c(c1)OCCO2 | 1µM* | ? | -36 | -24% | ? | -10%
O=C(CSc1ccc2nnc(-c3ccc(F)cc3)n2n1)N1CCCc2ccccc21 | ? | -20% | -77* | ? | ? | -3%
CC1CCC/C=C/C2CC(O)CC2C(O)/C=C/C(=O)O1 (centres undefined) | 0.4µM* | ? | -100* | ? | ? | -24%
CC(C)OC(=O)[C@H]1O[C@H](CCCCOCc2ccccc2)[C@@H](C)[C@H]2O[C@H]21 | 22%[14.2 µM] | / | / | / | ? | /
CC(C)c1ccc(OCc2ccc(C(=O)O)o2)cc1 | 3.7µM* | 6% | -10 | -14% | 3.5µM* | 10µM*
Cc1ccc(-c2nnc(Nc3cccc(Cl)c3)c3ccccc23)cc1S(=O)(=O)NCC1CCCO1 (centres undefined) | -26%[46.1 µM] | -22% | -65* | -21% | ? | 58%
O=C1N=C(N2CCOCC2)S/C1=C\c1ccccc1OS(=O)(=O)c1ccccc1 | / | / | ? | / | / | -1%
COc1ccc(NC(=O)CSc2oc(-c3ccc(F)cc3)nc2S(=O)(=O)c2ccc(C)cc2)c(OC)c1 | 4%[46.1 µM] | ? | -8 | -19% | -8%[46.1 µM] | -3%
Cc1ccc(CN2CC(N3CCC[C@@H]3C)CS2(=O)=O)cc1 (some centres undefined) | / | / | 1 | / | / | /
O=[N+]([O-])c1ccc(NN=Cc2ccc(O)cc2)nc1 | ? | -2% | 8 | ? | ? | -17%
